Bioassay records from PubChem BioAssay.
HepG2 tox – kills HepG2 cells in TGF-b inhibitor counter-screen. HepG2 CAGA-GFP viability, ATP luminescence, 18 h. Potency, µM (series often up to 46.1 µM), inactives show at the highest dose activity change, negative = cytotoxicity, hits mostly cytotoxic. 0.76% of 410,000 active. AID 588856; also: potency is read from the fitted curve at half-maximal effect
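CellTiter-Glo luminescence gave cytotoxicity after 18 hours at 37 degrees C. The cells were HepG2 CAGA-GFP in 1% FBS DMEM, stimulated with 500 pg/mL TGF-beta after compound addition. %Activity was normalised to no-cell wells (complete cell-killing) and DMSO (no toxicity), and curves were fitted and classified.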
DT40 TDP1 no CPT – qHTS for Inhibitors of human tyrosyl-DNA phosphodiesterase 1 (TDP1): qHTS in cells in absence of CPT; AID 686978, 2013; Potency, µM (highest dose often 46.2 µM), inactives show top-dose activity change, negative = growth inhibition, actives largely listed as inhibitors; 15% of 420,000 active; DT40 Tdp1-/- hTDP1 cells, no CPT, ATP luminescence, 48 h; also: potency is read from the fitted curve at half-maximal effect; % is scaled to controls: 0 for no effect and ±100 for the full control effect; nearly all actives have a fitted effect of over 55% in size
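DT40 Tdp1-/-;hTDP1 cells, no CPT (DMSO vehicle only), 400 cells/well; compounds pin-transferred; ≥48 hr, 37 °C; CellTiter-Glo 30 min RT dark, luminescence read.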
TDP1 block – blocks human tyrosyl-DNA phosphodiesterase 1. recombinant TDP1, AlphaScreen DNA substrate cleavage. 0.28% of 350,000 active. Potency, µM (titrated, usually from 130 µM), inactives show top-dose activity change, negative = inhibition, hits mostly inhibitors. Q9NUW8; also: potency is read from the fitted curve at half-maximal effect; % is scaled to controls: 0 for no effect and ±100 for the full control effect; nearly all actives have a fitted effect of over 40% in size
Target sequence (Q9NUW8 whole entry, looked up): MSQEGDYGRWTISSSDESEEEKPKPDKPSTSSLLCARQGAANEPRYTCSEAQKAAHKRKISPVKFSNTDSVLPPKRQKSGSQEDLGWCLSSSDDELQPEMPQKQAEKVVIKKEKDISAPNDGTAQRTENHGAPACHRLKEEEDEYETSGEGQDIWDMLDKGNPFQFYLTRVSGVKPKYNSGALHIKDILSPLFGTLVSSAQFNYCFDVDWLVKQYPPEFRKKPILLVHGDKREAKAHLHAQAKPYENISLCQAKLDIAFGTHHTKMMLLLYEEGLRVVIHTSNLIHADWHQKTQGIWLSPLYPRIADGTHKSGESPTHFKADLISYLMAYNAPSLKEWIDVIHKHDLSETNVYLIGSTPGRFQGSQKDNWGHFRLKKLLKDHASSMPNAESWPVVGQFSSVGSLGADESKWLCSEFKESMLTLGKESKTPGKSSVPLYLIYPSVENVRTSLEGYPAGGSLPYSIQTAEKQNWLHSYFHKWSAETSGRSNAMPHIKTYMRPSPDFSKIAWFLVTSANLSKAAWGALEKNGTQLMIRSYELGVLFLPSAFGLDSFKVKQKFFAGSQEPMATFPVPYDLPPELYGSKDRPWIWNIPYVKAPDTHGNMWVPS
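Recombinant E. coli-expressed Tdp1 (1 nM) preincubated with compound 15 min at RT, then 5'-biotin/3'-phosphotyrosine-FITC DNA substrate (15 nM) added for 5 min. AlphaScreen beads (10 ug/ml) added, 10 min RT; tyrosine-FITC cleavage read as signal loss.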
TGFb inhibitor – inhibitors of TGF-b signaling; HepG2 CAGA-GFP TGF-b/SMAD3 reporter, GFP fluorescence, 18 h; TGF-beta stimulated, 500 pg/mL final; Potency, µM (doses to about 46.1 µM), for the others: top-dose activity, negative = inhibition, actives largely listed as inhibitors; 1.2% of 410,000 active; also: potency is read from the fitted curve at half-maximal effect; % is scaled to controls: 0 for no effect and ±100 for the full control effect; nearly all actives have a fitted effect of over 65% in size
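Using HEPG2 CAGA-GFP reporter cells at 1000 cells/well, we pinned test compounds, stimulated with recombinant TGF-beta (500 pg/mL final) and measured total well GFP after 18 h.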
TDP1 cell CPT – growth inhibition of DT40 Tdp1-/-;hTDP1 cells with camptothecin (screen for TDP1 inhibitors); chicken DT40 Tdp1-/-;hTDP1 cells + 20 nM CPT, ATP luminescence, 48 h; Potency, µM (titrated, usually from 46.2 µM), for inactives: at the top dose activity change, negative = growth inhibition, hits mostly inhibitors; 12% of 420,000 active; AID 686979; also: potency is read from the fitted curve at half-maximal effect; % is scaled to controls: 0 for no effect and ±100 for the full control effect; nearly all actives have a fitted effect of over 55% in size
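Chicken DT40 Tdp1-/- cells stably complemented with human TDP1 were seeded at 400 cells/well in medium containing 20 nM camptothecin, exposed to pin-transferred compounds, and grown at 37 °C for at least 48 hr. Viability was read as ATP luminescence.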
IL-1B inflam inh – inhibitors of inflammasome signaling (IL-1 beta secretion); THP-1 LPS/ATP IL-1B secretion, AlphaLISA, 16 h; stronger effect = lower value; activity change, % at 57.5 µM; 4.7% of 360,000 active; AID 743279; in the data active = activity change below about -50%; inconclusive = mostly about -30% to -49%; also: % is scaled to controls: 0 for no effect and ±100 for the full control effect
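THP-1 cells pretreated 1 hr with compounds (up to 57.5 uM final), then stimulated with LPS (250 ng/mL final) plus ATP (1.25 mM final); secreted IL-1B measured by AlphaLISA after 16 hr, decreased signal indicating inhibition.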
* = called active by the depositor; ? = inconclusive; . = no result shown; ! = not active in a repeat; [ ] = dose if it differs, or a comment. Compounds with a hit are over-represented: about 19% of the library has one in this group of screens. Unless noted, calls follow the shape of the dose curve; as a rule, active = well fitted curve in the direction sought with a large enough effect; inconclusive = small, poorly fitted or top-dose-only effect, or another doubt; inactive = no such curve, though single readings can be large; an effect the other way counts as inactive or inconclusive.

SMILES | HepG2 tox | DT40 TDP1 no CPT | TDP1 block | TGFb inhibitor | TDP1 cell CPT | IL-1B inflam inh
CC1(NC(=O)c2ccccc2)CCN(CCCc2ccccc2)C1=O (centres undefined) | -0.2% | 4.61µM* | -1.6% | -3.2% | 3.66µM* | 5.7
Cc1ccc(CCNC(=O)C(C)n2nc(C)c3c(C)n(-c4ccc(C)cc4)nc3c2=O)cc1 (centres undefined) | -40.5% | 20.6µM* | 5.6% | ? | 20.6µM* | .
C[C@H](CO)N1C[C@H](C)[C@@H](CN(C)S(=O)(=O)c2cccs2)Oc2ccc(NS(=O)(=O)c3ccccc3)cc2CC1=O | -14.9% | ? | 3.7% | 1.2% | ? | -0.3
CCCCCCS(=O)[C@H]1CS(=O)(=O)C[C@@H]1S(=O)CCCCCC (some centres undefined) | -2.6% | ? | 3.2% | 12.3% | 23.1µM* | -13.7
CCOc1ccccc1NC(=O)c1sc2nc(C)nc(N3CCOCC3)c2c1C | -30.4% | ? | 0.6% | 0.0% | 4.8% | 15.1
O=C(CCn1c(=O)c2cccn2c2ccccc21)Nc1ccc(F)cc1 | 0.3% | 11.6µM*! | 2.7% | -1.8% | ? | 46.3
O=C(NC1CCCc2ccccc21)c1ccc2c(c1)sc1nc(-c3ccc(F)cc3)cn12 (centres undefined) | -3.7% | ? | 0.0% | ? | ? | .
COc1ccc(CNc2nc3c(c(=O)n(C)c(=O)n3C)n2Cc2ccccc2Cl)cc1 | -39.7% | ? | 7.4% | 0.0% | ? | .
CCN(CC)c1ccc2cc(-c3nc(-c4cccs4)no3)c(=O)oc2c1 | -3.9% | ? | -5.1% | 63.3% | ? | .
Cc1ccc(S(=O)(=O)N2CCC(=O)N(C(COCc3ccc(Cl)c(Cl)c3)Cc3ccccc3)CC2)cc1 (centres undefined) | -25.0% | 23.1µM* | 1.3% | -0.8% | ? | 48.2
O=S1(=O)N[C@H](Cc2ccccc2)COc2cc(N3CCC[C@@H]3CO)ccc21 | . | ? | . | . | ? | 49.5
O=C(CCn1c(=O)c2cccn2c2cccnc21)NCCCN1CCN(c2ccc(F)cc2)CC1 | -35.4% | ? | . | ? | -19.1% | -25.3
Cc1ccc(C(=O)Nc2cccc(C(F)(F)F)c2)cc1Nc1cnccn1 | -35.8% | 16.4µM* | 2.4% | ? | 23.1µM* | 11.0
Cc1ccc2cc(C#N)c(SCc3nnc(-c4ccccc4[N+](=O)[O-])o3)nc2c1 | -22.2% | 20.6µM* | 3.4% | -22.6% | ? | -7.6
COc1ccc(CCNC(=O)C(=O)NCCC2CCCCN2S(=O)(=O)c2cccs2)cc1 (centres undefined) | 3.9% | ? | 0.5% | -22.6% | ? | -28.4
COC(=O)C=CSC(=S)C1CCCC1=N (centres undefined) | -21.1% | -21.9% | . | -13.0% | 2.1% | -2.8
Cn1c(=O)c(-c2ccc(Cl)cc2)nc2cnc(N3CCNCC3)nc21 | . | 16.4µM* | . | . | 10.3µM* | .
CCN1CCN(C(=O)/C=C/c2cccc(Cl)c2)CC1 | 2.9% | 4.4% | 1.7% | 1.0% | -7.5% | -24.6
COc1ccccc1NS(=O)(=O)c1ccc(C(=O)NCC(c2ccc(F)cc2)N2CCOCC2)cc1 (centres undefined) | 1.2% | -42.7% | -0.6% | 16.2% | ? | 17.2
CN1CC=C2C(C#N)=C(N)C(C#N)(C#N)[C@H](c3ccoc3)[C@H]2C1 | 5.2% | 20.6µM* | . | -5.6% | ? | 20.6
CCCCCOc1ccc(/C=C/C(=O)Nc2sc(C(C)=O)c(C)c2C(=O)OCC)cc1OC | -8.8% | 5.8µM* | 1.9%[2.28 µM] | -13.3% | ? | .
